# Hits are enriched below; roughly 1.1% of the tested compounds scored in any of these assays.
# MsrA act – activates bovine MsrA enzyme. purified bovine MsrA, absorbance read-out. activation, % at 10.6 µM. actives 0.3% (n = 360,000). AID 602163; in the data active means activation above about 7.5%;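 further: 0% = vehicle and 100% = reference activator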
# MsrA inhibitor – inhibits bovine methionine sulfoxide reductase A; actives 0.75% (n = 360,000); inhibition, % at 15.5 µM; purified bovine MsrA, absorbance read-out;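 further: 0% = vehicle wells with enzyme and 100% = reference inhibitor wells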
# PKA-R2B act – PKA-R2B complex activation | P22694+P31323 | PKA-R2B holoenzyme dissociation, Cy5-IP20 fluorescence polarization; R2B truncated from residue 108, S112A mutant; 0% DMSO only, 100% 113 µM cGMP | activation, % at 11.4 µM | actives 0.079% (n = 340,000);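 active means activation above a cutoff set at the mean over all compounds plus 3 SD, cut at about 18% in these data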;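 further: higher means more holoenzyme dissociation and a rise in polarization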
# Target sequence (P31323 whole entry, looked up, other chains not shown, the tested form may be a part): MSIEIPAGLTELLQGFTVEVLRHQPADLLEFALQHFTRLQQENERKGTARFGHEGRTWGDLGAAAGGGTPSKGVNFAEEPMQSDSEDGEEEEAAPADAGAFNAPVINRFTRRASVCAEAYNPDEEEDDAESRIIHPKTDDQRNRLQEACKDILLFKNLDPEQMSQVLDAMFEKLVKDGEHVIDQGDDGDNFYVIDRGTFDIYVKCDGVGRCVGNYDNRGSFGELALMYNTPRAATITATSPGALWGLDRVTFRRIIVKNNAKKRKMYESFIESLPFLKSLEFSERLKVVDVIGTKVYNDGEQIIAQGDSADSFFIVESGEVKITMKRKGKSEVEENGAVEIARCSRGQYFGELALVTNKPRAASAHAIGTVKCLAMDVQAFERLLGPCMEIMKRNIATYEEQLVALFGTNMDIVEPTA
# PKA-R1A activ – activators of PKA-R1A complex. P00514+P68181. PKA-R1A dissociation, Cy5-IP20 fluorescence polarization; scaled: DMSO 0%, 113 µM cGMP 100%. activation, % at 11.4 µM. actives 0.083% (n = 340,000);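 active means percent activation above the mean of all tested compounds plus 3 SD, cut at about 19% in these data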;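 further: higher means more PKAc released from R1A so a rise in polarization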
# MsrA inh confirm – confirmation of bovine MsrA inhibitors. shares compounds with MsrA inhibitor. purified bovine MsrA, absorbance read-out. inhibition, % at 15.5 µM. actives 41% (n = 2,300). AID 651822;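 further: coupled to thioredoxin reductase with NADPH and selenocystamine and DMSO as substrate; 0% = vehicle only and 100% = full effect of reference inhibitor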
# * = called active by the depositor; / = no result given. Unless noted, no stated cut-off is given here; in the data, active means inhibition above about 4.5%; inactive means the rest.
SMILES,MsrA act,MsrA inhibitor,PKA-R2B act,PKA-R1A activ,MsrA inh confirm
O=C(NCc1ccccc1)[C@@H]1CCCN1C(=O)[C@@H]1CCCN1C(=O)c1cccs1,-1,-1,/,/,/
C[C@H](O)[C@@H]1C(=O)N2CCc3c([nH]c4cccc(-c5ccccc5)c34)[C@@H]2C[C@@H]1N(C)C(=O)C1CCCCC1,/,-1,/,/,/
CN(C)c1ccc(C(=O)Nc2nnc(C3=COCCO3)o2)cc1,-10,5.1*,-8,-9,4
Cc1ccc(-n2ccc(=O)c(C(=O)Nc3ccc(S(=O)(=O)Nc4nccc(C)n4)cc3)n2)cc1,-6,2,-2,7,/
COC(=O)c1cc2c(c3c4cc(OC)ccc4n(S(=O)(=O)c4ccc(OC)cc4)c13)C(=O)N(Cc1ccccc1OC)C2,/,1,/,/,/
Cc1cc(=O)[nH]c(N/N=C/c2ccc(Br)s2)n1,-5,5.5*,-12,-2,4
COc1cc(/C=C/C(=O)Nc2ccc3[nH]c(=O)[nH]c3c2)cc(OC)c1OC,-6,5.6*,1,4,3
CCCCCCCCN1C(=O)[C@@H](CC(=O)NCc2ccc(OC)c(OC)c2)C[C@@]2(C(=O)OC)C1=C[C@H](C(C)(C)C)O[C@@H]2C,/,0,/,/,/
Nc1nc2c(ncn2[C@@H]2O[C@H](C(=O)NCCCc3ccccc3)[C@@H](O)[C@H]2O)c(=O)[nH]1,/,0,/,/,/
S=C1NC2(CCCCC2)Nc2ccccc21,-6,6.4*,3,4,7.2*
COc1ccc(NC(=O)/C=C/c2ccc(OC)c(OC)c2)cn1,-6,6.8*,-14,4,5
CCN(CC)CCN1C(=O)C(=O)/C(=C(/O)c2ccc(C)cc2)C1c1cccnc1 (stereo unspecified),-3,5.9*,-10,5,0
O=C(N[C@H](Cc1ccccc1)C(=O)NCc1ccc2c(c1)OCO2)[C@H]1O[C@@H](n2ccc(=O)[nH]c2=O)[C@H](O)[C@@H]1O,/,0,/,/,/
c1csc(-c2nnc(-c3ccc(N4CCOCC4)cc3)o2)c1,-3,5.2*,4,1,4
COc1ccc(CC(=O)N2CCCc3ccccc32)cc1,-5,0,-8,4,/
COc1ccc(NC(=O)c2sc3nc(N4CCCC4)c4c(c3c2N)CC(C)(C)OC4)cc1,-2,5.3*,5,-3,3
Nc1ncc([N+](=O)[O-])cc1Br,-11,5.4*,-8,-20,2
O=C(CNC(=O)c1ccco1)N=Nc1c(O)[nH]c2ccc([N+](=O)[O-])cc12,-2,5.8*,-9,-7,2
CCN1CCN(c2nn3c(=O)c4ccccc4nc3c3ccccc23)CC1,-2,1,-7,4,/
COc1ccc(CNC(=O)c2c(N)[nH]c(C(=O)c3ccccc3)c2-c2ccc3ccccc3c2)cc1OC,/,0,/,/,/
O=C1CC(C(=O)Nc2ccccc2)S/C(=N\N=C\c2ccco2)N1 (stereo unspecified),-6,5.0*,-8,-5,5.4*
Cc1cc(OCC(=O)N2CCc3ccccc3C2)c2c(-c3ccccc3)cc(=O)oc2c1,-3,15*,-9,-6,14*
CS(=O)(=O)c1ccc2nc(NC(=O)c3ccc(S(=O)(=O)NCC4CCCO4)cc3)sc2c1 (stereo unspecified),-3,5.0*,0,13,4
COc1ccc(Nc2nc(C)c(C(C)=O)s2)cc1,-5,5.4*,/,/,3
Nc1ncnc(NCc2ccccc2)c1[N+](=O)[O-],-10,4.9*,4,-12,2
SMILES,MsrA act,MsrA inhibitor,PKA-R2B act,PKA-R1A activ,MsrA inh confirm
C#CCn1c(=NC(=O)c2ccc(S(=O)(=O)N3CCCc4ccccc43)cc2)sc2cc(S(N)(=O)=O)ccc21,-5,5.3*,1,1,4
COC(=O)N1C[C@H](Oc2ncccn2)[C@H]2C[C@@H]1c1ccccc1O2,/,1,/,/,/
CC(=O)c1cnc(N(C)C)s1,-3,6.5*,-5,3,4
O=C(N/N=C/c1ccc[nH]1)c1cc(-c2cccs2)nc2ccccc12,-2,4.9*,11,7,4
Cc1occc1C(=O)N/N=C/C=C/c1ccccc1,-6,5.5*,-1,-4,5.1*
O=C1COc2cc(ccc2[N+](=O)[O-])Oc2ccc(cc2Cl)C(=O)CCCCO1,-6,5.2*,-8,-5,5.1*
O=C(O)c1ccc(N/N=C/c2ccnc3ccccc23)cc1,2,0,6,5,/
NS(=O)(=O)c1ccc(O)c(N2C(=O)c3cccc4c(C(=O)O)ccc(c34)C2=O)c1,-1,5.0*,4,1,4
CCCCn1c(C)cc(/C=C(\C#N)C(=O)O)c1C,-8,4,-7,-6,/
C[C@@H]1OC(C2CCCCC2)N(C)[C@H]2C[C@H]3c4[nH]c5cccc(-c6ccccc6)c5c4CCN3C(=O)[C@@H]12 (stereo partly specified),/,1,/,/,/
O=C(CSC1=NCCS1)NC(NC(=O)CSC1=NCCS1)c1ccccc1,-8,2,0,-8,/
Cc1cc(/C=C(/C#N)C(=O)O)c(C)n1CCC(C)C,-6,4.8*,-7,-4,3
O=C(N/N=C/c1ccncc1)c1cc2ccccc2o1,-3,5.8*,-7,-5,4
O=C(O)c1ccc(N2C(=O)c3cccc4c(C(=O)O)ccc(c34)C2=O)cc1,-4,5.5*,/,/,2
O=C1NCCCC1C(=O)N/N=C/c1cc([N+](=O)[O-])ccc1O (stereo unspecified),-5,4,-15,-6,/
CCN1CCN(c2ccc(S(=O)(=O)N3CCCCC3)cc2NC(=O)/C=C/c2ccc(Cl)cc2)CC1,0,-2,2,-1,/
CCOC(=O)C1=C(COC(=O)c2sccc2C)NC(=O)NC1C (stereo unspecified),-3,0,-5,3,/
Cc1cc(Nc2cccc(Br)c2)cc(=O)n1-c1cccc(Br)c1,/,0,/,/,/
COc1ccc(C=C2SC(=S)NC2=O)c(OC)c1OC,-16,4.8*,5,-8,2
COc1cccc(-c2cc(CNC(=O)[C@H]3O[C@@H](n4cnc(C(N)=O)n4)[C@H](O)[C@@H]3O)no2)c1,/,1,/,/,/
O=C(O)c1ccc(/C=N/NC(=O)c2ccc(NS(=O)(=O)c3cccs3)cc2)cc1,-5,5.5*,-8,-17,5.5*
COc1ccc(C2=Nn3c(nnc3-c3ccccc3C(F)(F)F)SC2)cc1OC1CCOC1 (stereo unspecified),-7,2,1,7,/
COC(=O)c1ccc(NC2=CC(=O)CC(C)(C)C2)cc1,-5,4.9*,-15,0,5.0*
c1ccc(-n2cc(CNCCc3cscn3)c(-c3ccc4c(c3)OCO4)n2)cc1,-3,6.3*,-4,-7,1
CCCCCCCCN1C(=O)[C@@H](CC(=O)NCCC(C)C)C[C@@]2(C(=O)OC)C1=C[C@H](C1CCCC1)O[C@@H]2C,/,0,/,/,/
CN(C(=O)c1cccc(NC(=O)Cc2ccc(NC(=O)C3CCCN(C(=O)c4ccccc4)C3)cc2)c1)C1CC1 (stereo unspecified),/,0,/,/,/
Cc1nc([N+](=O)[O-])cn1CC(Cl)Cn1cc([N+](=O)[O-])nc1C,/,2,/,/,/

# Screening results: PubChem BioAssay, The Scripps Research Institute Molecular Screening Center
